This excerpt belongs to a sample that is enriched for hits.
Pf Dd2 inh: Plasmodium falciparum Dd2 growth inhibition; Potency, µM (top dose mostly 28.9 µM), usual class: inhibitors; AID 1347417; P. falciparum Dd2 growth, SYBR Green, 72 h; 120,000 compounds, 4.3% hits; active = well fitted inhibition curve with a large enough effect; also: nearly all actives have a fitted effect of over 65% in size
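Infected erythrocytes (Dd2, 0.3% parasitemia, 2.5% hematocrit final) are added to compound in RPMI-1640/Albumax II medium, grown 72 h at 37C in low oxygen, then lysed with saponin/Triton-X containing SYBR Green and read by fluorescence.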
Of the large screens only hits and unclear results are named; the others gave an inactive call; ! = a repeat was not active.

Cn1nc(-c2ccccc2F)c2cc(C(=O)NCc3cccc(Cl)c3)sc21	none
COCC(=O)NC[C@H]1CCN(Cc2cccc(C#N)c2)C[C@H]1N(C)C	none
Cc1ccc(NC(=O)N2CCN3CCCCC3C2)cc1F (centres undefined)	none
Cc1cccc(OCC2(CNS(=O)(=O)c3ccc(Cl)cc3)C[C@@H](O)[C@@H](O)C2)n1 (some centres undefined)	none
COc1ccccc1-c1nc(C(=O)NC2CC2)n2ccccc12	none
NC(=O)c1cccc(-c2cc(-c3cccnc3)c3cncn3c2)c1	none
CCOc1ccc(CCCNC(=O)c2c(C)cc(C)n(C)c2=O)cc1OCC	none
COc1cccc(C(=O)NCC2Cn3cccc3C(=O)N2CC(C)C)c1 (centres undefined)	none
O=c1cc(-c2ccccc2)c2cc(Cl)c3c(c2o1)CN(Cc1ccccc1)CO3	Pf Dd2 inh 12.6µM
COc1cccc(N2C(=O)NC(=NC3CCCCC3)C23CCCN(C(=O)c2ccc(C)cc2)C3)c1 (centres undefined)	none
CN1CCN(C(=O)CC2CCCN(c3cnn(C)c(=O)c3)C2)CC1 (centres undefined)	none
CC(C)NC(=O)N(C1CC1)C1CCOC2(CCN(C(=O)c3n[nH]c4ccccc34)CC2)C1 (centres undefined)	none
COc1ccc(-c2nc(C)nc3c2CCN(Cc2cncs2)CC3)cc1	none
Cc1ccc(C(=O)CCc2nc(C3CC(=O)N(C4CCCCC4)C3)no2)cc1 (centres undefined)	none
COc1cccc(NC(=O)N[C@H]2[C@H](O)[C@@H](N3CCN(C)CC3)[C@@H]3OC[C@H]2O3)c1	none
O=c1[nH]c(C2CCCN(Cc3ccc(-c4ccccc4)cc3)C2)nc2ccc(F)cc12 (centres undefined)	Pf Dd2 inh 8.9µM!
CS(=O)(=O)N1CCc2cc(S(=O)(=O)NCc3ccccc3Cl)ccc21	Pf Dd2 inh 3.2µM
COC(=O)[C@H](NC(=O)[C@@H]1[C@@H](NC(=O)Nc2cccc(SC)c2)CCN1C(=O)c1cccn1C)C(C)C	none
N#Cc1ccccc1N1CCN(C(=O)CCc2ccc(F)c(F)c2)CC1=O	none
CCCCNC(=O)c1nnn2cc(C)[nH]c(=O)c12	none
C[C@]1(CO)C2CC[C@@H](O)[C@@H](CC(=O)N3CCCC3)[C@]2(C)CC[C@H]1OC(=O)Nc1cccc(F)c1 (some centres undefined)	none
COc1cccc(CNC(=O)c2c[nH]c3ncccc23)c1	none
Cc1c(Cl)cccc1NC(=O)Cn1cc2c(n1)CCCC2	none
COCCCNC(=O)C1(CCO)CC12CCOCC2 (centres undefined)	none
CC(C)(C)C(=O)NC1CCN(c2nc3ncccc3o2)CC1	none
COCCN1CC(CNC(=O)c2cc(Cl)c(C)c(Cl)c2)CC1=O (centres undefined)	none
CCC(C)Cc1nccc(C2(c3ccccc3Cl)CCNCC2)n1 (centres undefined)	Pf Dd2 inh 4.5µM
COc1ccc(-c2c(C)c3ccc(O)c(CN4CCCC4)c3oc2=O)cc1	Pf Dd2 inh 3.2µM
COCCNc1cc(-c2cc(C(F)(F)F)ccn2)c2cc[nH]c2n1	Pf Dd2 inh 10µM
CCCCN1CCN(C(=O)c2cnc(-c3ccccc3)nc2-c2ccncc2)CC1	none
Cc1c(Cl)cccc1-n1ncc(C(=O)Nc2ccc(F)cc2F)c1C1CCN(C(=O)OC(C)(C)C)CC1	none
CCOC(=O)C1CCN(C(=O)CCN(CC)C(=O)c2cc(C)oc2C)CC1	none
CS(=O)(=O)N1CCC(OC2CCN(C(=O)Nc3ccc4c(c3)OCCO4)CC2)CC1	none
COC(=O)c1ccc(OCC2c3cc(OC)c(OC)cc3CCN2C(=O)c2ccc(F)cc2)cc1 (centres undefined)	Pf Dd2 inh 11µM
CC(C)c1ccc(NC(=O)c2ccc(F)c(S(=O)(=O)N3CCCC3)c2)cc1	none
CCC(C(=O)N1CCN(c2ccccc2)CC1)n1c(C)c2cnn(-c3ccccc3)c(=O)c2c1C (centres undefined)	Pf Dd2 inh 11.2µM
O=C(CC(c1ccc(Cl)cc1)c1c[nH]c2ccc([N+](=O)[O-])cc12)N1CCOCC1 (centres undefined)	none
CCCc1nnc(NC(=O)CSc2nnc3c4ccccc4n(CC)c3n2)s1	none
CN(c1ccccc1)c1cc(=O)c2ccnc(N3CCOCC3)c2o1	none
Cc1noc2c(NCCN3CCOCC3)cc(-c3cccnc3)nc12	none
Cc1noc([C@@H]2CN(C(=O)c3cn[nH]c3)C[C@H]2C(N)=O)n1	none
COc1ccc(C(=O)N2CCCN(C)c3ccccc32)c(C)c1	none
CC(C)CNC(=O)CCC[C@@H]1[C@H]2CCCN3CCC[C@@H](CN1C(=O)c1cccnc1)[C@@H]23	none
COc1cccc(C2c3c(oc4ccc(C)cc4c3=O)C(=O)N2CCCN2CCOCC2)c1OC (centres undefined)	none
O=C(NCCc1c[nH]c2ccccc12)c1cnc2c(c1)N([S+](=O)([O-])c1cccnc1)CCC2	none
O=C(NCC1CC1)c1c(OCC2CC2)cc(=O)n2c1CCCCC2	none

Compound activity from PubChem BioAssay.
